Source: PubChem BioAssay

What follows are compounds tested against Fibroblast growth factor 2 (Homo sapiens) (UniProt P09038) (assay: basic fibroblast growth factor binding to printed compounds – biochemical, small-molecule microarray, 635/667 nm fluorescence, primary screen (AID 1133)). Settings: FGF2, fluorescence 635/667, higher = more signal.
Chain of Fibroblast growth factor 2 (Homo sapiens) (P09038 whole entry, looked up): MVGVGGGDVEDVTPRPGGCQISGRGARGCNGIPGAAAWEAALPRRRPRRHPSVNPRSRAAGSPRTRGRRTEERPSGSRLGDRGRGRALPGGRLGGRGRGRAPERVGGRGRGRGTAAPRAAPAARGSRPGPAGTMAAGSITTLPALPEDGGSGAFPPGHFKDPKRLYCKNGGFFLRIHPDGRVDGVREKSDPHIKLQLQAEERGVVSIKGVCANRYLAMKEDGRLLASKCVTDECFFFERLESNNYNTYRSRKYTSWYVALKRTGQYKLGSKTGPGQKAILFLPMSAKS
`COCC(=C=CC[C@@H](O)c1ccc(CO)o1)CCO` gave a composite z-score of 0.958. Compound `CC(C)N1C(=O)c2ccccc2[C@@H](C(=O)NCCCN(C)C)[C@@H]1c1ccc(CO)cc1` has a composite z-score of -0.521. `C=C[C@@H](COC(C)=O)N(Cc1ccc([N+](=O)[O-])cc1)S(=O)(=O)c1ccc(Br)cc1` was tested, and the composite z-score was 0.54. Work on `CC(C)C(=C=CC[C@@H](O)c1ccccc1OCCO)C[C@@H](O)c1ccccn1` yielded a composite z-score of 0.566. `C=CCNC(=O)[C@@H]1[C@H]2C(=O)O[C@H](c3ccccc3)[C@H](c3ccccc3)N2[C@H](c2ccc(O)cc2)[C@@]12C(=O)N(C(=O)OCCOC)c1ccccc12` was tested, and the composite z-score was -0.145. `CC(C)(C)OC(=O)CC[C@@]1(C(=O)NCCN2CCOCC2)N=C(c2ccc(OCCCO)cc2)O[C@@H]1c1ccccc1` was tested, and the composite z-score was 0.695. `N#Cc1ccc(NN2C(C(O)C3CCCCC3)C=CC3C(=O)N(c4ccccc4)C(=O)C32)cc1` (stereo not given) gave a composite z-score of -0.252. Work on `C=CCN1C(=O)[C@]2(O[C@H](CCO)[C@@H]([Si](C)(C)c3ccc(OC)cc3)[C@@H]2C)c2cc(NC(=O)[C@H](C)O)ccc21` yielded a composite z-score of 0.313. Compound `O=C1O[C@H](c2ccccc2)[C@H](c2ccccc2)N2[C@H]1[C@@H](C(=O)N1CCN(c3ncccn3)CC1)[C@]1(C(=O)Nc3ccccc31)[C@H]2c1ccc(OCCO)cc1` has a composite z-score of 1.43. `O=C1OCCC/C=C\[C@H]2OC34C=CCN(Cn5nnc6ccccc65)C(=O)[C@H]3N(CCCCCO)C(=O)[C@@H]4C12` (stereo not given in full) was tested, and the composite z-score was -1.16. With `COc1cc2c(cc1OC)CN(C(=O)[C@@H]1[C@H]3C(=O)O[C@H](c4ccccc4)[C@H](c4ccccc4)N3[C@H](c3ccccc3OCCO)[C@@]13C(=O)Nc1ccc(C#CCNC(N)=O)cc13)CC2` the composite z-score was 0.748. `COC(=O)[C@@]1(Cc2ccccc2)[C@H]2c3cc(C(=O)N4CCCC4)n(C)c3C[C@H]2CN1C(=O)c1ccccc1` gave a composite z-score of -0.915. Compound `O=C1O[C@H](c2ccccc2)[C@H](c2ccccc2)N2[C@H]1[C@@H](C(=O)Nc1nc3ccccc3s1)[C@]1(C(=O)Nc3ccccc31)[C@H]2c1ccc(O)cc1` has a composite z-score of 1.47. For `CCN(CC)c1ccc(N2CC=CC34O[C@@H]5C=CCCOC(=O)C5[C@H]3C(=O)N(CCCCCO)[C@@H]4C2=O)cc1` (stereo not given in full), the composite z-score was -0.304. `COCCOC(=O)N1C(=O)[C@@]2(c3cc(C#CCC(C(=O)OC)C(=O)OC)ccc31)[C@H](c1ccc(O)cc1)N1[C@H](c3ccccc3)[C@H](c3ccccc3)OC(=O)[C@H]1[C@@H]2C(N)=O` showed a composite z-score of 1.33. Compound `NC(=O)NCC#Cc1ccc2c(c1)[C@]1(C(=O)N2)[C@H](C(=O)N2CCCCCCC2)[C@H]2C(=O)O[C@H](c3ccccc3)[C@H](c3ccccc3)N2[C@@H]1c1ccc(OCCO)cc1` has a composite z-score of 0.649. `CC(C)N1CC=CC23O[C@@H]4C=CCOC(=O)[C@@H]4[C@H]2C(=O)N(CCO)[C@@H]3C1=O` (stereo not given in full) showed a composite z-score of -1.33. With `COc1ccc(CCNC(=O)[C@@]2(c3ccc([N+](=O)[O-])cc3)CC(=O)N(CC34CC5CC(CC(C5)C3)C4)[C@@H]2c2ccc(CO)cc2)cc1` the composite z-score was 1.21. For `COCCOC(=O)N1C(=O)[C@@]2(c3ccccc31)[C@H](C(=O)NC[C@H](O)c1ccccc1)[C@H]1C(=O)O[C@H](c3ccccc3)[C@H](c3ccccc3)N1[C@@H]2c1ccc(OCCO)cc1`, the composite z-score was 1.77. Compound `COc1ccc(C(O)C2C=CC3C(=O)NC(=O)C3N2Nc2ccccn2)cc1OCc1ccccc1` (stereo not given) has a composite z-score of -1.37. `COCCOC(=O)N1C(=O)[C@@]2(c3cc(C#CC4=CCCCC4)ccc31)[C@H](C(=O)NC[C@H](O)c1ccccc1)[C@H]1C(=O)O[C@H](c3ccccc3)[C@H](c3ccccc3)N1[C@@H]2c1ccc(O)cc1` gave a composite z-score of 1.32. With `COc1ccc([Si](C)(C)[C@@H]2[C@@H](CCn3cc([C@H](O)c4ccccc4)nn3)O[C@]3(C(=O)N(Cc4ccc(N5C(=O)c6cccc7cccc5c67)cc4)c4ccccc43)[C@H]2C)cc1` the composite z-score was -0.513. `[N-]=[N+]=NCc1ccccc1C[C@]1(C(=O)O)N=C(c2ccc(OCCCO)cc2)O[C@H]1c1ccccc1CN=[N+]=[N-]` was tested, and the composite z-score was 0.157. `CC(C)NC(=O)[C@@H]1c2ccccc2C(=O)N(Cc2ccccc2)[C@H]1c1ccc(CO)cc1` gave a composite z-score of 0.394. For `COCCOC(=O)N1C(=O)[C@@]2(c3cc(C#CCNC(N)=O)ccc31)[C@H](c1ccccc1OCCO)N1[C@H](c3ccccc3)[C@H](c3ccccc3)OC(=O)[C@H]1[C@@H]2C(N)=O`, the composite z-score was 0.917. In the case of `O=C1C2C=CC(C(O)c3ccc(B(O)O)cc3)N(Nc3ccccc3)C2C(=O)N1c1ccccc1` (stereo not given), the composite z-score is reported as -0.581. `COC(=O)[C@@]1(Cc2ccc(F)cc2)[C@H]2c3cc(C(=O)N(C)C)n(CCc4ccccn4)c3C[C@H]2CN1C(=O)c1ccccc1` was tested, and the composite z-score was 0.0791. `Cc1ccc(S[C@]2(C(=O)NC3CC3)CC(=O)N(Cc3ccccc3)[C@@H]2c2ccc(CO)cc2)cc1` showed a composite z-score of -0.596. For `O=C1C2C=CC(C(O)c3ccc(F)cc3)N(Nc3ccccc3)C2C(=O)N1c1ccccc1` (stereo not given), the composite z-score was -0.762. For `Cc1cc(C)c(C(O)C2C=CC3C(=O)N(C)C(=O)C3N2Nc2ccccc2)c(C)c1` (stereo not given), the composite z-score was -0.0568. With `[N-]=[N+]=NCc1ccccc1C[C@]1(C(=O)NCCN2CCOCC2)N=C(c2ccc(OCCCO)cc2)O[C@H]1c1ccccc1N=[N+]=[N-]` the composite z-score was 0.0056. Work on `O=C(OCCF)C1=CCC(c2cccc(Cl)c2)O1` (stereo not given) yielded a composite z-score of -0.211. In the case of `[N-]=[N+]=NCc1ccccc1C[C@]1(C(=O)NCC(O)CO)N=C(c2ccc(OCCCO)cc2)O[C@H]1c1ccccc1N=[N+]=[N-]` (stereo not given in full), the composite z-score is reported as -0.189. Work on `COCC1=C2[C@@H](CCc3ccccc3)OB(O)C[C@@H]2[C@@H]2C(=O)N(Cc3ccccc3)C(=O)[C@@H]2C1` yielded a composite z-score of -0.0119. `[N-]=[N+]=Nc1ccccc1[C@H]1OC(c2ccc(OCCCO)cc2)=N[C@@]1(CCS(=O)(=O)c1ccccc1)C(=O)O` was tested, and the composite z-score was 0.174.
